Reference: ChEMBL document CHEMBL1961873, “Compounds: GSK PKIS; Assays: Nanosyn kinase panel” (2012)

Target: T1, Serine/threonine-protein kinase D2 (Homo sapiens) (UniProt Q9BZL6);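 note: mean value of PRKD2 inhibition, from the GSK PKIS screening panel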
T1 sequence (whole entry): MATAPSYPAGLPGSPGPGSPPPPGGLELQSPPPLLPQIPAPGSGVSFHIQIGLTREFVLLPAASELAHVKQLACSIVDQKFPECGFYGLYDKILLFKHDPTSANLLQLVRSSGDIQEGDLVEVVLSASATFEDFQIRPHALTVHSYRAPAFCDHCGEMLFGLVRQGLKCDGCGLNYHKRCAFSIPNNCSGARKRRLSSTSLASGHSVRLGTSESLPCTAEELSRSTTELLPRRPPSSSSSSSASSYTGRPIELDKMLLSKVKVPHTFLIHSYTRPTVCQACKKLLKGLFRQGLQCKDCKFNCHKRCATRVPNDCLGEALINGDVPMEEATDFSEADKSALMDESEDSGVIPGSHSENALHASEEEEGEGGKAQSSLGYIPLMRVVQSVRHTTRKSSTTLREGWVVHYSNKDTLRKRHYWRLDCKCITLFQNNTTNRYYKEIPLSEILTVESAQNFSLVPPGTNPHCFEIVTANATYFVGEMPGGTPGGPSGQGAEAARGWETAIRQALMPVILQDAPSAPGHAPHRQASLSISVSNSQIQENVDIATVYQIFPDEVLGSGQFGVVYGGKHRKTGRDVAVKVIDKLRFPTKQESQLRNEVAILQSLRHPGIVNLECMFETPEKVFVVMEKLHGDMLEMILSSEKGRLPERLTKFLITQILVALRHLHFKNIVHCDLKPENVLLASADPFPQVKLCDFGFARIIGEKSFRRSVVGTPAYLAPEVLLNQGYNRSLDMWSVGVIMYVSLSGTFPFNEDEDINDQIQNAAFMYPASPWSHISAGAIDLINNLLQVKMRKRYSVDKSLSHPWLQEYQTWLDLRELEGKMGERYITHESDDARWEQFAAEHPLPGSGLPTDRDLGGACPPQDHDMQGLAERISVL
Details: at 1 µM

| SMILES | inhibition [%] |
| --- | --- |
| CC(C)(CO)CNC(=O)c1ccc2c(c1)/C(=N/Nc1ccc(S(N)(=O)=O)cc1)C(=O)N2 | 11.8 |
| O=C(Nc1n[nH]c2cc(-c3ccc(F)cc3)ccc12)C1CC1 | 4.37 |
| NC(=O)c1sc(-n2cnc3ccc(C(F)(F)F)cc32)cc1OCc1ccccc1Br | 4.08 |
| CCn1c(-c2nonc2N)nc2ccccc21 | 4.37 |
| c1ccc(-c2nc3n(c2-c2ccc4c(c2)OCO4)CCC3)nc1 | 4.47 |
| CCNC(=O)O[C@H]1CN[C@H](C#Cc2cc3ncnc(Nc4ccc(OCc5cccc(F)c5)c(Cl)c4)c3s2)C1 | 3.71 |
| CCn1c(-c2nonc2N)nc2cnc(Oc3cccc(NC(=O)c4ccc(N(C)C)cc4)c3)cc21 | 5.77 |
| CC(=O)Nc1cccc(C#Cc2cncnc2Nc2ccc(OCc3cccc(F)c3)c(Cl)c2)c1 | 3.79 |
| N#Cc1c(NC(=O)c2ccc(F)cc2)sc2c1CCCC2 | 2.16 |
| CS(=O)(=O)CCNCc1coc(-c2ccc3ncnc(Nc4ccc(OCc5ccccc5)cc4)c3c2)c1 | 2.1 |
| N#Cc1c(NC(=O)CN2CCOCC2)sc2c1CCCC2 | 6.36 |
| NS(=O)(=O)c1ccc(Nc2ncc(-c3ccccc3)o2)cc1 | 5.55 |
| COc1cc(/C=N/Nc2ncnc3[nH]ncc23)ccc1O | 3.63 |
| COC(=O)Nc1nc2ccc(Oc3ccc(NC(=O)Nc4cccc(Cl)c4)cc3)cc2[nH]1 | 2.04 |
| CNC(=O)c1cncc(/C=C/c2ccccc2Cl)c1 | -1.08 |
| COc1cc(N2CCN(C(C)C)CC2)ccc1Nc1nc(Nc2ccc(F)cc2C(N)=O)c2cc[nH]c2n1 | 83.9 |
| Clc1ccc(-c2nn3ncccc3c2-c2ccnc(Nc3ccccc3)n2)cc1 | 2.67 |

| SMILES | inhibition [%] |
| --- | --- |
| Fc1ccc(-c2nn3ccccc3c2-c2ccncc2)cc1 | 5.87 |
| COc1cc2c(cc1Nc1nc(Nc3ccsc3C(N)=O)c3cc[nH]c3n1)N(C(=O)CN(C)C)CCC2(C)C | 75.7 |
| CN1CCC(n2cnc(-c3ccc(F)cc3)c2-c2ccnc(N)n2)CC1 | 16.4 |
| FC(F)(F)c1cccc(-c2nn3ncccc3c2-c2ccnc(Nc3ccc4c(c3)OCCO4)n2)c1 | 49 |
| CC1=C(C(=O)Nc2cc(Cl)c3[nH]ncc3c2)C(c2ccc(C(F)(F)F)cc2)CC(=O)N1 (stereo unspecified) | 7.46 |
| CS(=O)(=O)CCNCc1ccc(-c2ccc3ncnc(Nc4ccc(OCc5ccccc5)c(C(F)(F)F)c4)c3c2)o1 | 2.47 |
| Nc1nc(-c2ccc(F)cc2)c(-c2ccc3ncccc3n2)s1 | 51.9 |
| COc1cc(Nc2nccc(Nc3ccc4c(C)n[nH]c4c3)n2)cc(OC)c1OC | 2.94 |
| CN(C)CCOc1ccc(-c2nc(-c3ccncc3)c(-c3ccc4c(c3)CC/C4=N\O)[nH]2)cc1 | 6.37 |
| CCn1c(-c2nonc2N)nc2c(C#CC(C)(C)O)ncc(OC3CCNCC3)c21 | 11.1 |
| [O-][S+]1CCN(Cc2ccc(-c3ccc4ncnc(Nc5ccc(OCc6cccc(F)c6)c(Cl)c5)c4c3)o2)CC1 | 6.63 |
| COc1ccc(-c2cc(-c3c[nH]nc3-c3ccccn3)ccn2)cc1 | 44.8 |
| Cc1ccc2c(-c3ccnc(Nc4ccccc4)n3)c(-c3ccc(F)cc3)nn2n1 | 87 |
| COc1ccc(-c2oc3ncnc(N)c3c2-c2ccc(NC(=O)Nc3cc(C(F)(F)F)ccc3F)cc2)cc1 | 3.15 |
| CCCN(CCS(C)(=O)=O)Cc1ccc(-c2ccc3ncnc(Nc4ccc(OCc5cccc(F)c5)c(Cl)c4)c3c2)o1 | 1.95 |
| CCn1c(-c2nonc2N)nc2c(C#CC(C)(C)O)nc(OC[C@H](N)c3ccccc3)cc21 | 25.6 |

Target: T2, Serine/threonine-protein kinase D3 (Homo sapiens) (UniProt O94806);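 note: each value is the mean of inhibition readings, from a kinase profiling panel run on the GSK PKIS inhibitor collection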
T2 sequence (whole entry): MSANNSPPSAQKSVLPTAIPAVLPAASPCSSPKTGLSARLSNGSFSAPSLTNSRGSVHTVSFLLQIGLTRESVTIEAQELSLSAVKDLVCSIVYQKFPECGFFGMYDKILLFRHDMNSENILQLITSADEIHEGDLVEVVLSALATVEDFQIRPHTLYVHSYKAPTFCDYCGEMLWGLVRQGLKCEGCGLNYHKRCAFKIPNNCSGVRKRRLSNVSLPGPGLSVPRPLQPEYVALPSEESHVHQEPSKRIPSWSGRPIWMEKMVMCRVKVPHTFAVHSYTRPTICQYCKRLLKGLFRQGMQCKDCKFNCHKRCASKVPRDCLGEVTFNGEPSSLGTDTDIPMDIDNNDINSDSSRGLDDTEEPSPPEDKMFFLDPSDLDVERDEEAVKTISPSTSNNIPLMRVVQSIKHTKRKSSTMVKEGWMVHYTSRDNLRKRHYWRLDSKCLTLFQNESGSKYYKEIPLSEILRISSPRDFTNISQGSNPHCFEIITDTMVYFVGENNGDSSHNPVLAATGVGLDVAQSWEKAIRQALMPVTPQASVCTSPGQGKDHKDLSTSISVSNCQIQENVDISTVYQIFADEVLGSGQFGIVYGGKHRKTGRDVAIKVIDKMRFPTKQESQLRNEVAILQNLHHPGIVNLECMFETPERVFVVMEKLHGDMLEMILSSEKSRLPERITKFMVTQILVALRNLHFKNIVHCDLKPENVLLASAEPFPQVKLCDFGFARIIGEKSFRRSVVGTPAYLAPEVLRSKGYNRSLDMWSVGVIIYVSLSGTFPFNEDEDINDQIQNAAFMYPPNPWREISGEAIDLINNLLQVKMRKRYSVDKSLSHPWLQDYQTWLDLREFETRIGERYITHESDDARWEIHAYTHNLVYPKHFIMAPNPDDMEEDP
Details: at 0.1 µM

| SMILES | inhibition [%] |
| --- | --- |
| CC(C)(CO)CNC(=O)c1ccc2c(c1)/C(=N/Nc1ccc(S(N)(=O)=O)cc1)C(=O)N2 | 0.07 |
| O=C(Nc1n[nH]c2cc(-c3ccc(F)cc3)ccc12)C1CC1 | 3.68 |
| NC(=O)c1sc(-n2cnc3ccc(C(F)(F)F)cc32)cc1OCc1ccccc1Br | 4.03 |
| CCn1c(-c2nonc2N)nc2ccccc21 | 2.15 |
| c1ccc(-c2nc3n(c2-c2ccc4c(c2)OCO4)CCC3)nc1 | 2.58 |
| CCNC(=O)O[C@H]1CN[C@H](C#Cc2cc3ncnc(Nc4ccc(OCc5cccc(F)c5)c(Cl)c4)c3s2)C1 | 2.4 |
| CCn1c(-c2nonc2N)nc2cnc(Oc3cccc(NC(=O)c4ccc(N(C)C)cc4)c3)cc21 | 1.61 |
| CC(=O)Nc1cccc(C#Cc2cncnc2Nc2ccc(OCc3cccc(F)c3)c(Cl)c2)c1 | 2.13 |
| N#Cc1c(NC(=O)c2ccc(F)cc2)sc2c1CCCC2 | 1.7 |
| CS(=O)(=O)CCNCc1coc(-c2ccc3ncnc(Nc4ccc(OCc5ccccc5)cc4)c3c2)c1 | 2.3 |
| N#Cc1c(NC(=O)CN2CCOCC2)sc2c1CCCC2 | 4.08 |
| NS(=O)(=O)c1ccc(Nc2ncc(-c3ccccc3)o2)cc1 | 3.51 |
| COc1cc(/C=N/Nc2ncnc3[nH]ncc23)ccc1O | 2.22 |
| COC(=O)Nc1nc2ccc(Oc3ccc(NC(=O)Nc4cccc(Cl)c4)cc3)cc2[nH]1 | 0.95 |
| CNC(=O)c1cncc(/C=C/c2ccccc2Cl)c1 | 0.25 |
| COc1cc(N2CCN(C(C)C)CC2)ccc1Nc1nc(Nc2ccc(F)cc2C(N)=O)c2cc[nH]c2n1 | 38.8 |
| Clc1ccc(-c2nn3ncccc3c2-c2ccnc(Nc3ccccc3)n2)cc1 | 1.78 |

| SMILES | inhibition [%] |
| --- | --- |
| Fc1ccc(-c2nn3ccccc3c2-c2ccncc2)cc1 | 3.07 |
| COc1cc2c(cc1Nc1nc(Nc3ccsc3C(N)=O)c3cc[nH]c3n1)N(C(=O)CN(C)C)CCC2(C)C | 19.8 |
| CN1CCC(n2cnc(-c3ccc(F)cc3)c2-c2ccnc(N)n2)CC1 | 2.68 |
| FC(F)(F)c1cccc(-c2nn3ncccc3c2-c2ccnc(Nc3ccc4c(c3)OCCO4)n2)c1 | 6.61 |
| CC1=C(C(=O)Nc2cc(Cl)c3[nH]ncc3c2)C(c2ccc(C(F)(F)F)cc2)CC(=O)N1 (stereo unspecified) | 4.09 |
| CS(=O)(=O)CCNCc1ccc(-c2ccc3ncnc(Nc4ccc(OCc5ccccc5)c(C(F)(F)F)c4)c3c2)o1 | 4.3 |
| Nc1nc(-c2ccc(F)cc2)c(-c2ccc3ncccc3n2)s1 | 8.64 |
| COc1cc(Nc2nccc(Nc3ccc4c(C)n[nH]c4c3)n2)cc(OC)c1OC | 1.3 |
| CN(C)CCOc1ccc(-c2nc(-c3ccncc3)c(-c3ccc4c(c3)CC/C4=N\O)[nH]2)cc1 | 3.58 |
| CCn1c(-c2nonc2N)nc2c(C#CC(C)(C)O)ncc(OC3CCNCC3)c21 | 3.96 |
| [O-][S+]1CCN(Cc2ccc(-c3ccc4ncnc(Nc5ccc(OCc6cccc(F)c6)c(Cl)c5)c4c3)o2)CC1 | 4.66 |
| COc1ccc(-c2cc(-c3c[nH]nc3-c3ccccn3)ccn2)cc1 | 7.96 |
| Cc1ccc2c(-c3ccnc(Nc4ccccc4)n3)c(-c3ccc(F)cc3)nn2n1 | 18.6 |
| COc1ccc(-c2oc3ncnc(N)c3c2-c2ccc(NC(=O)Nc3cc(C(F)(F)F)ccc3F)cc2)cc1 | 3.02 |
| CCCN(CCS(C)(=O)=O)Cc1ccc(-c2ccc3ncnc(Nc4ccc(OCc5cccc(F)c5)c(Cl)c4)c3c2)o1 | 1.29 |
| CCn1c(-c2nonc2N)nc2c(C#CC(C)(C)O)nc(OC[C@H](N)c3ccccc3)cc21 | 5.89 |
